Assay outcomes: PubChem BioAssay, several laboratories
HCT116 bCat-KO: beta-catenin-lacking colon tumor cell growth suppression. hit rate 1.5% among 140,000. AID 818. viability, % at 10 µM. HCT116 beta-catenin knockout viability, CellTiter-Glo, 60 h; stronger effect = lower value;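 active = viability at or under a set limit, the compound median less 4 SD, cut at about 6% in these data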;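 note: 0% = Hyamine 1622 control at 20 µM and 100% = untreated cell control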
Insulin prom inh: TRM-6 insulin promoter activity inhibition | TRM-6 cells (human fetal islet line), insulin promoter-eGFP reporter, imaging; reporter expression induced with tamoxifen | inhibition, % at 2 µM | hit rate 0.9% among 130,000;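 active = inhibition above the mean plus 3 SD, with well images judged a real hit on visual review, cut at about 60% in these data, passing the limit was not always enough; inconclusive = inhibition over the cutoff but images rejected on review; inactive = inhibition not above the cutoff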
L major viab: reduces viability of Leishmania major promastigotes. resazurin fluorescence viability. inhibition, % at 10 µM. hit rate 9% among 200,000; in the data active = inhibition above about 50%;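 note: promastigotes grown with compound for 44 hours at 28 °C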
Autophagy HCS: alters autophagy in cells; MEF GFP-LC3 puncta imaging; test concentration mostly 10 µM; calls only at 10 µM (by protocol); hit rate 0.98% among 190,000; AID 463193;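 active = percentage of spot-positive cells more than 3 SD above its plate mean, without a fluorescence outlier flag or 80% toxicity; inconclusive = no clear call, values can overlap the other calls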;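 note: spot-positive cell cutoff set from DMSO-treated cells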
Insulin prom up: MIN6 insulin promoter up-regulation; MIN6 insulin promoter-GFP reporter, high-content imaging; stronger effect = higher value; z-score at 5 µM; hit rate 0.3% among 190,000; AID 1625;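 active = z-score above 3 at 5 µM with at least 500 cells counted in the well; inconclusive = wells under 500 cells, flagged as cytotoxic or low count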
HCT116 PTEN-null: suppresses growth of cells with PTEN deletion; HCT116 PTEN-null viability, CellTiter-Glo, 60 h; stronger effect = lower value; viability, % at 10 µM; hit rate 1.2% among 140,000; AID 827;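 active = viability at or below a set limit, 4 SD under the median of all tested compounds, cut at about 3.7% in these data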;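 note: PTEN knockout HCT116 line with beta catenin targeted HCT116 as companion control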
* hit, by the source's call; i = inactive; ? = inconclusive; / = not tested or not shown; + = active, no number. Most compounds without a hit are left out; they make up all but 9.6% or so of the library.

SMILES	HCT116 bCat-KO	Insulin prom inh	L major viab	Autophagy HCS	Insulin prom up	HCT116 PTEN-null
CCN/N=C(\Cc1nc2ccccc2[nH]1)c1ccccc1	/	/	74.7*	i	0.31	/
CC(NC(=O)OC(C)(C)C)C(=O)N1CCCC1C(=O)NC(Cc1ccccc1)C(N)=O (centres undefined)	102.7	6.2	-2.2	i	0.04	96.5
CCN(C(=O)COC(=O)c1ccc2c(=O)n3c(nc2c1)CCC3)C1CCS(=O)(=O)C1 (centres undefined)	/	/	1.9	i	0	/
CN(C)NC(=O)c1ccc([N+](=O)[O-])s1	/	/	/	/	-0.18	/
Cc1nn(Cc2c(F)c(F)c(F)c(F)c2F)c(C)c1NC(=O)c1cccc(COc2ccc(Cl)cc2)c1	85.5	/	-2.5	i	-0.87	78.8
COCCOC(=O)C1=C(C)N(c2ccccc2)C(=S)NC1c1ccccc1C(F)(F)F (centres undefined)	/	7.1	15.2	i	-0.32	/
COc1ccc(Nc2nc(Nc3ccc(OC)cc3OC)nc(N3CCN(C)CC3)n2)c(OC)c1	26.0	-316.7	76.6*	i	/	20.1
CCOC(=O)C1=C(N)N(c2ccccc2)C2=C(C(=O)CCC2)C1c1cccnc1 (centres undefined)	95.5	-46.1	72.0*	i	0.11	98.1
C=CCn1cc(C(=O)NCC2CCCO2)c(=O)c2cc(S(=O)(=O)N3CCCCCC3)ccc21 (centres undefined)	78.3	/	20.6	i	0	83.4
COC(=O)C1=C(N)Oc2c(oc(CO)cc2=O)C1c1ccc(F)cc1 (centres undefined)	/	/	/	/	0.22	/
CCOC(=O)/C(=C/C=C1\Sc2ccccc2N1CC)C(C)=O	67.9	-46.9	15.3	i	/	64.1
CC(=O)Nc1ccc2c(CSc3nnc(-c4cccnc4)n3-c3ccc(C)cc3C)cc(=O)oc2c1	79.1	-12.0	56.9*	i	-0.24	86.3
O=c1cc(Nc2ccc3c(c2)OCCO3)[nH]c(=O)n1C1CCCCC1	27.7	-21.4	0.4	i	0.32	23.2
Cc1nc(NC(=O)CSc2nc3cccnc3n2C2CCCCC2)sc1C	90.1	27.3	-3.5	i	/	68.0
Cc1ccc(C)c(C(=O)CN2C3=NCCCN3c3ccccc32)c1	18.8	0.0	77.9*	i	-0.23	24.5
CCCCOc1ccc(C(=O)CCN2CCCCC2)cc1	90.9	33.3	92.4*	i	/	82.7
CCOc1cc(NC(=S)Nc2ccccc2OC)c(OCC)cc1NC(=O)c1ccccc1C	82.5	10.0	97.0*	i	-0.24	80.7
COc1ccc(NS(=O)(=O)c2cc(NC(=O)c3ccccc3F)ccc2N2CCCC2)cc1	/	/	/	/	0.53	/
COc1ccc(C2CC(c3ccc(OC)c(OC)c3)=NN2S(C)(=O)=O)cc1 (centres undefined)	/	/	/	/	-0.06	/
CC(C)NS(=O)(=O)c1ccc(CCC(=O)NCc2cccnc2)cc1	100.5	15.2	-8.2	i	0.51	89.9
CCN1CCN(c2c(Cl)cccc2NC(=O)c2ccc3c(c2)OCCO3)CC1	66.2	9.3	12.8	i	/	60.5
O=c1c2cc(NC(=S)N3CCC(N4CCCCC4)CC3)ccc2nc2n1CCCCC2	/	-90.9	-2.6	i	-0.29	/
CCOC(=O)c1c(NC(=O)CCN2C(=O)c3ccccc3C2=O)sc(C(=O)OC(C)C)c1C	97.6	-96.7	-4.5	i	2.65	95.9
OCC1(Cc2ccc(Cl)cc2)CCN(Cc2ccccc2F)CC1	/	/	57.1*	i	0.02	/
Cc1cccc(NC(=S)N=Nc2c(O)n(CN3CCOCC3)c3ccccc23)c1C	21.8	78.1*	96.1*	i	-0.1	13.8
SMILES	HCT116 bCat-KO	Insulin prom inh	L major viab	Autophagy HCS	Insulin prom up	HCT116 PTEN-null
COc1c(Br)cc(Br)cc1/C=N/NC(=O)c1ccncc1	/	/	6.6	i	0.11	/
Cc1ccc2nc(C)cc(Nc3ccc4c(c3)OCCO4)c2c1	9.9	-5.4	100.4*	i	-1.27	12.2
CCOC(=O)C1=C(N)Oc2cc(C)n(CCc3ccc(OC)c(OC)c3)c(=O)c2C1c1cccnc1 (centres undefined)	105.6	54.5	93.6*	i	/	90.0
CC(=O)NC(C)C(=O)OCC(=O)c1ccc(-c2ccccc2)cc1 (centres undefined)	/	0.0	-14.3	+	-0.45	/
Cc1cc(C)n(Cc2ccccc2F)c(=O)c1C#N	97.9	30.0	-4.1	i	0.9	109.6
CCN1CCCC1CNCc1cccc(OC)c1OCc1ccccc1F (centres undefined)	80.4	0.0	99.7*	i	-0.85	93.0
O=C(COc1cccc(C(F)(F)F)c1)N1CCN(c2ccc(O)cc2)CC1	/	6.7	11.2	i	-0.1	/
Cc1cc(NC(=O)c2ccccc2)n(-c2nc3ccccc3[nH]2)n1	/	27.3	-2.6	+	-0.16	/
CCN1C(=O)/C(=C2\SC(=S)N(CC3CCCO3)C2=O)c2ccccc21 (centres undefined)	93.5	/	13.9	i	-0.59	87.1
O=C1CC(/C=C/c2ccncc2)=Nc2ccccc2N1	/	/	65.5*	i	0.67	/
CSc1nc(N)nc(SCC(=O)Nc2ccc(Cl)cc2)c1C#N	89.2	0.0	99.6*	i	-0.14	76.9
Cc1ccc(Nc2nc(N/N=C/c3c[nH]c4ccccc34)nc(N3CCOCC3)n2)cc1	5.1*	-3.0	54.0*	i	-1.42	2.8*
Cc1ccc(C2CC(c3cccs3)=NN2C(=O)CSc2nc3ccccc3o2)cc1 (centres undefined)	72.1	30.0	28.7	i	0.24	64.7
CC(C)(C)c1ccc(OCC(=O)NCc2ccco2)cc1	103.5	-57.1	70.8*	i	-0.01	103.4
CCOc1cc(CNCCO)c(Cl)cc1OCC(=O)NCCc1ccccc1	107.6	-6.7	90.8*	i	-0.1	96.2
CC(C)CNC(=O)Cn1c(=O)c2c(ncn2CC(C)C)n(Cc2ccccc2)c1=O	/	/	-10.1	+	-0.12	/
O=C(/C=C/c1ccco1)NC(=S)Nc1cccc([N+](=O)[O-])c1	31.6	/	-0.9	i	-0.43	38.7
CN(c1cccc(NC(=O)c2ccc(N(C)S(=O)(=O)c3ccccc3)cc2)c1)S(C)(=O)=O	/	/	61.7*	i	/	/
Cc1ccc(OCCCN2CCCC2)c(C)c1	90.3	-64.5	97.1*	i	0.02	89.4
Cc1cccc(OCCCn2ccnc2)c1	94.5	47.1	98.4*	i	-1.58	93.0
C/C(=N\NC(=O)c1cc(-c2cccs2)nc2ccccc12)c1ccccn1	/	/	100.3*	+	-6.25	/
Cc1ccc2c(c1)c(N=NC(N)=S)c(O)n2Cc1ccccc1	67.5	52.0	43.6	i	0.02	84.6
COc1ccc(C(=O)/C=C/Nc2ccc([N+](=O)[O-])cc2C)c(OC)c1	88.7	21.7	-3.9	+	-0.61	75.3
CC(=O)N(Cc1c(C)nn(-c2ccccc2)c1Cl)c1ccc(Cl)cc1	58.3	-45.8	17.4	i	/	58.0
O=C1COc2ccc(-c3csc(=Nc4ccc(OC(F)F)cc4)n3CC3CCCO3)cc2N1 (centres undefined)	18.0	-10.5	99.5*	i	0.2	17.0
COc1ccc(Nc2cc(C)c3ccccc3n2)cc1	/	/	82.5*	i	-1.64	/
O=C(COC(=O)[C@H](Cc1c[nH]c2ccccc12)NC(=O)c1ccc(Cl)cc1)Nc1ccc2c(c1)OCO2	94.8	20.8	100.0*	i	/	91.6
C(=N\Nc1nc(Nc2ccccc2)nc(N2CCOCC2)n1)/c1c[nH]c2ccccc12	12.7	-20.0	96.6*	i	/	9.6
CCOC(=O)c1ccc2c(c1)n(CCO)c(C)[n+]2CC	103.0	-25.0	4.3	i	-0.75	110.5
O=C(Nc1ccc2c(c1)OCO2)C1CCN(C(=O)c2ccc(Cl)cc2)CC1	/	/	-5.0	i	0.52	/
